Laboratory results reported in the supplement of paper PMC6555819.

Test system: PPARa:RXRa (NR concentration 270 nM, RXRa partner concentration 90 nM)
Experiment: PBM binding z-score (relative to random genomic background probes); higher = stronger binding; sequences stand for … in GC…GCGATTGACAGCGTAGAATGAAGG
How it was run: (§1)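 Ligand-free nuclear receptor dimers were bound for 1 h to custom Agilent 4×180K protein-binding microarrays. Detection used antibodies against each partner (one per run). Binding z-scores rest on regression-normalized fluorescence, with random background probes as the reference.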

Sequence	PBM binding z-score
CCAACTAGGTCAGAACAGGACAGTGAAGGATGAT	2.61
CATACAGGGTCAGCTAGGCCAGAGAAGGGACGGC	4.4
TGAATGACGTTATAAGATCAGGGAACGTTGCAAA	-0.16
ATCTCTCGGTAACCAAGTTCAGTGAATGCCGAAC	0.668
CCTAGCAGGCCAATCTGGGTCACCCAAGGCTTGA	3.04
GCTTGTCGATCAAGGTTAAGAAAGACTAAGCTAA	1.17
ATATGTAGGTTAAGGGTCACTCAGGTTGGTTCGC	6.85
GCTGCTAGGTTAGGTTGGTCAGCTAACGGGTACG	-0.376
ATCGAAAGGTCGACGAGGTGAGTGTACACCGTTT	4.42
CAAACTAGGTCACGAAAGGTCAAGGTCGAATGAC	6.43
TAGCCTAGGTCAGATGGGGCCAGTATACGCTATA	1.78
ATCGCAAGGTCGTGAGGTGAGTATACAGAAAGGC	3.36
TAGCATAGGTCATGGGCCAGTATACCACGCGAAC	5.98
TCTGCTAGGTCAGCTGGTCAGCTAACGAGCTGCC	1.95
GCTGTTAGGTCAGGTTGGTCAGCTAACGGGTACG	1.79
TCGGCTAGGTCAGTTGGTCAGCTAACGAGCTGCC	1.48
CCCATTAGTTGACCATAAGGGCAACCGAAGCTCG	0.65
TAGCTTAGGTCATTGGGCCAGTATAGTACGCATC	4.09
CCTTACGGGGCACTGACAGGTTATAGCATTTGGA	0.455
TCGAGTAGGTTACCGATGGGGCATTCAGCTTTCT	1.29

Sequence	PBM binding z-score
TCTATTAGTTGATTAGGGCATCCGAAACAGCGGA	0.769
TCTGCTAGGTCGGTTGGTCAGCTAACGAGCTGCC	0.029
CGAACTAGGTCAGAACATGACAGTGAAGGATGAT	3.07
TTACCAAGGTGAGCCGAGGTCGTTGATCCAACTC	2.19
CAAACTAGGTCACCGGAAGGTCAACGTCCGCATG	6.13
CCTACTGGGCCACGAAAAGTCATTGATTCAGTGA	0.98
AATACAGGGTCATCGTAGACCAGAGTACGCACAG	5.84
CCTTACGGGTCACTCCAGGCTATAGCATCGGAGT	4.07
CCACACAGGTGAAAGGTAACTCAGTCTGGTACGC	3.42
TCCGACAGGTGAAGGTAACTCAGGTACGCAGTCG	0.847
ATCGATAGGTCGACGAGGTGAGTATACACCGTTT	1.69
TAGCCTAGGTCATGCAGGCCAGTATAGTGTCGGC	3.38
CGTCCAACGTCAGAGAGGTCAGTGAATGCCGAGT	2.31
CCCTACGGGTCACTGACAGGTTATAGCATTTGGA	5.1
AGAATGAGGTTACCAAACATCAGGGAAACGCTTG	3.21
CCTACTGGGCCATTCAGAGGTGATTGATCATATG	0.81
CCTACCAGGCCAGGGTCACTCAAGCATTTCGCTT	2.88
CGAACTAGGTCATCCAGGACAATGAATACATTGA	4.83
ACTAGTTGGTGAGCTGAGGTCACACACAATTCGG	3.35
CGTCCAAGCTCAAAGGTCAGTGAAGAGATGACGG	3.99

Test system: PPARg:RXRa (NR concentration 180 nM, RXRa partner concentration 90 nM)
Experiment: as above
How it was run: as §1

Sequence	PBM binding z-score
CCAACTAGGTCAGAACAGGACAGTGAAGGATGAT	4.46
CATACAGGGTCAGCTAGGCCAGAGAAGGGACGGC	3.38
TGAATGACGTTATAAGATCAGGGAACGTTGCAAA	0.208
ATCTCTCGGTAACCAAGTTCAGTGAATGCCGAAC	-0.0283
CCTAGCAGGCCAATCTGGGTCACCCAAGGCTTGA	2.45
GCTTGTCGATCAAGGTTAAGAAAGACTAAGCTAA	-0.154
ATATGTAGGTTAAGGGTCACTCAGGTTGGTTCGC	11.8
GCTGCTAGGTTAGGTTGGTCAGCTAACGGGTACG	-0.306
ATCGAAAGGTCGACGAGGTGAGTGTACACCGTTT	2.9
CAAACTAGGTCACGAAAGGTCAAGGTCGAATGAC	10.6
TAGCCTAGGTCAGATGGGGCCAGTATACGCTATA	0.972
ATCGCAAGGTCGTGAGGTGAGTATACAGAAAGGC	1.49
TAGCATAGGTCATGGGCCAGTATACCACGCGAAC	5.56
TCTGCTAGGTCAGCTGGTCAGCTAACGAGCTGCC	0.828
GCTGTTAGGTCAGGTTGGTCAGCTAACGGGTACG	0.166
TCGGCTAGGTCAGTTGGTCAGCTAACGAGCTGCC	0.0282
CCCATTAGTTGACCATAAGGGCAACCGAAGCTCG	0.359
TAGCTTAGGTCATTGGGCCAGTATAGTACGCATC	2.96
CCTTACGGGGCACTGACAGGTTATAGCATTTGGA	0.465
TCGAGTAGGTTACCGATGGGGCATTCAGCTTTCT	0.217

Sequence	PBM binding z-score
TCTATTAGTTGATTAGGGCATCCGAAACAGCGGA	0.185
TCTGCTAGGTCGGTTGGTCAGCTAACGAGCTGCC	-1.04
CGAACTAGGTCAGAACATGACAGTGAAGGATGAT	5.35
TTACCAAGGTGAGCCGAGGTCGTTGATCCAACTC	0.623
CAAACTAGGTCACCGGAAGGTCAACGTCCGCATG	9.54
CCTACTGGGCCACGAAAAGTCATTGATTCAGTGA	1.63
AATACAGGGTCATCGTAGACCAGAGTACGCACAG	6.79
CCTTACGGGTCACTCCAGGCTATAGCATCGGAGT	2.95
CCACACAGGTGAAAGGTAACTCAGTCTGGTACGC	5.45
TCCGACAGGTGAAGGTAACTCAGGTACGCAGTCG	0.493
ATCGATAGGTCGACGAGGTGAGTATACACCGTTT	1.15
TAGCCTAGGTCATGCAGGCCAGTATAGTGTCGGC	2.19
CGTCCAACGTCAGAGAGGTCAGTGAATGCCGAGT	0.391
CCCTACGGGTCACTGACAGGTTATAGCATTTGGA	3.55
AGAATGAGGTTACCAAACATCAGGGAAACGCTTG	2.42
CCTACTGGGCCATTCAGAGGTGATTGATCATATG	0.504
CCTACCAGGCCAGGGTCACTCAAGCATTTCGCTT	0.899
CGAACTAGGTCATCCAGGACAATGAATACATTGA	7.88
ACTAGTTGGTGAGCTGAGGTCACACACAATTCGG	1.49
CGTCCAAGCTCAAAGGTCAGTGAAGAGATGACGG	3.03
